Measured values published in PubChem BioAssay (EPA / NIEHS).
The source made the active and inactive calls. The calls were made as follows: active = hit-call score of the fitted dose curve at least 0.9, where 1 is the maximum; inactive = score below 0.9.

Assays:
Conditions in all cases: mRNA level, 48 h; actives raise or lower the signal
[1] = read-out: Bcl-2 (BID) gene, BID (gene 637); assay: LTEA_HepaRG_BID: Life Technologies and Expression Analysis (LTEA) Assay for Bcl-2 (BID) gene using HepaRG (AID 2283476)
Outline: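 Gain or loss of BID expression is fitted relative to 0.5% DMSO vehicle. Human HepaRG liver cells received a 48 h chemical exposure over an eight-point concentration range.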

Caspase-3 (Homo sapiens) = Caspase-3 (Homo sapiens) (UniProt P42574); assay: LTEA_HepaRG_CASP3: Life Technologies and Expression Analysis (LTEA) Assay for cysteine-aspartic acid protease (CASP3) using HepaRG (AID 2283477)
Sequence of Caspase-3 (Homo sapiens) (P42574 whole entry, looked up): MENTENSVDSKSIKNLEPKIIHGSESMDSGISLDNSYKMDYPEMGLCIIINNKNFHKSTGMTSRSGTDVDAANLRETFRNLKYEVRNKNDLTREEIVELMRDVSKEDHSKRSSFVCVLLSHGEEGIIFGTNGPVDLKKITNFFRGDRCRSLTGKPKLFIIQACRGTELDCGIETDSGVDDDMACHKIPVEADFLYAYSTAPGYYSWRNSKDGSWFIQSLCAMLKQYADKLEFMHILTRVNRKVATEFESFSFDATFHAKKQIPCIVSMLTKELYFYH
Outline: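 Differentiated HepaRG cells, plated 48 h, were treated in duplicate in serum-free induction medium for 48 h with eight half-log concentrations up to 100 uM in 0.5% DMSO. CASP3 mRNA measured by qRT-PCR, normalized to ACTB, GAPDH, POLR2A.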

[2] = read-out: Cytochrome P450 (CYP24A1), CYP24A1 (gene 1591); assay: LTEA_HepaRG_CYP24A1: Life Technologies and Expression Analysis (LTEA) Assay for Cytochrome P450 (CYP24A1) using HepaRG (AID 2283478)
Outline: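 HepaRG cells plated 48 h, then exposed in duplicate in serum-free induction medium for 48 h to 8-point half-log series from 100 uM in 0.5% DMSO. CYP24A1 mRNA by Fluidigm qRT-PCR, normalized to ACTB, GAPDH, POLR2A; bidirectional fit versus DMSO.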

[3] = read-out: Cytochrome P450 (CYP1A2), CYP1A2 (gene 1544); assay: LTEA_HepaRG_CYP1A2: Life Technologies and Expression Analysis (LTEA) Assay for Cytochrome P450 (CYP1A2) using HepaRG (AID 2283479)
Outline: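 Differentiated human HepaRG cells in serum-free induction medium exposed 48 hours in duplicate to 8 half-log concentrations from 100 uM, 0.5% DMSO. CYP1A2 mRNA quantified by qRT-PCR, normalized to ACTB, GAPDH and POLR2A; bidirectional fitting versus DMSO.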

[4] = read-out: cysteine-aspartic acid protease (CASP8), CASP8 (gene 841); assay: LTEA_HepaRG_CASP8: Life Technologies and Expression Analysis (LTEA) Assay for cysteine-aspartic acid protease (CASP8) using HepaRG (AID 2283480)
Outline: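 HepaRG, 48 h exposure, duplicate wells; 8 conc, half-log from 100 uM, 0.5% DMSO. Serum-free induction medium. CASP8 mRNA by TaqMan qRT-PCR, norm. ACTB/GAPDH/POLR2A; gain/loss fitted vs DMSO.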

[5] = read-out: Cytochrome P450 (CYP2B6), CYP2B6 (gene 1555); assay: LTEA_HepaRG_CYP2B6: Life Technologies and Expression Analysis (LTEA) Assay for Cytochrome P450 (CYP2B6) using HepaRG (AID 2283481)
Outline: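 Differentiated human HepaRG cells in serum-free induction medium, dosed in duplicate for 48 h over 8 half-log concentrations topping at 100 uM (0.5% DMSO). CYP2B6 mRNA measured by TaqMan qRT-PCR, normalized to ACTB, GAPDH, POLR2A; bidirectional fit versus DMSO.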

[6] = read-out: Cytochrome P450 2C19 (Homo sapiens) (UniProt P33261); assay: LTEA_HepaRG_CYP2C19: Life Technologies and Expression Analysis (LTEA) Assay for CYP2C19 using HepaRG (AID 2283482)
Outline: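 Differentiated HepaRG cells in serum-free induction medium exposed 48 h in duplicate, 8 concentrations from 100 uM by half-log steps in 0.5% DMSO. CYP2C19 mRNA measured by TaqMan qRT-PCR, normalized to ACTB, GAPDH, POLR2A. Bidirectional fit versus DMSO.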

CYP2C8 (gene 1558) = assay: LTEA_HepaRG_CYP2C8: Life Technologies and Expression Analysis (LTEA) Assay for CYP2C8 using HepaRG (AID 2283483)
Outline: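 CYP2C8 mRNA induction or loss, by qRT-PCR normalized to ACTB/GAPDH/POLR2A, is read in HepaRG cells after 48 h treatment. Concentrations run from 100 uM down in half-log dilutions, with 0.5% DMSO as vehicle and baseline.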

CYP2C9 (gene 1559) = assay: LTEA_HepaRG_CYP2C9: Life Technologies and Expression Analysis (LTEA) Assay for CYP2C9 using HepaRG (AID 2283484)
Outline: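 Cells plated 48 h, switched to serum-free induction medium, then treated in duplicate for 48 h at eight concentrations (max 100 uM, 0.5% DMSO). RNA then analysed by qRT-PCR for CYP2C9; curves fitted in both directions relative to DMSO.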

[7] = read-out: Cytochrome P450 3A4 (Homo sapiens) (UniProt P08684); assay: LTEA_HepaRG_CYP3A4: Life Technologies and Expression Analysis (LTEA) Assay for CYP3A4 using HepaRG (AID 2283487)
Outline: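 CYP3A4 transcript measured by TaqMan qRT-PCR and normalized to three housekeeping genes after 48 h chemical exposure of human HepaRG cells. Top concentration 100 uM, half-log steps, 0.5% DMSO vehicle; gain or loss fitted against DMSO baseline.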

[8] = read-out: DNA damage-inducible transcript 3 (DDIT3), DDIT3 (gene 1649); assay: LTEA_HepaRG_DDIT3: Life Technologies and Expression Analysis (LTEA) Assay for DNA damage-inducible transcript 3 (DDIT3) using HepaRG (AID 2283488)
Outline: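 Changes in DDIT3 transcript, in either direction relative to 0.5% DMSO vehicle, were quantified by TaqMan qRT-PCR after 48 h chemical exposure of HepaRG cells at 8 concentrations, maximum 100 uM.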

[9] = read-out: Early growth response protein 1 (EGR1) transcription factor, EGR1 (gene 1958); assay: LTEA_HepaRG_EGR1: Life Technologies and Expression Analysis (LTEA) Assay for Early growth response protein 1 (EGR1) transcription factor using HepaRG (AID 2283490)
Outline: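 Read-out is EGR1 mRNA level by qRT-PCR, normalized to three housekeeping genes and analysed for gain or loss of signal against 0.5% DMSO. Source cells: human HepaRG, treated 48 h at up to 100 uM in half-log dilutions.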

[10] = read-out: Ezrin (EZR), EZR (gene 7430); assay: LTEA_HepaRG_EZR: Life Technologies and Expression Analysis (LTEA) Assay for Ezrin (EZR) using HepaRG (AID 2283491)
Outline: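 HepaRG, 48 h chemical exposure, 8-pt half-log series from 100 uM, 0.5% DMSO vehicle, duplicates. Read-out: EZR mRNA by TaqMan qRT-PCR (Fluidigm array), housekeeping-normalized; bidirectional curve fit vs DMSO baseline.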

[11] = read-out: Cytochrome P450 3A7 (Homo sapiens) (UniProt P24462); assay: LTEA_HepaRG_CYP3A7: Life Technologies and Expression Analysis (LTEA) Assay for CYP3A7 using HepaRG (AID 2283492)
Outline: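 Differentiated HepaRG cells in serum-free induction medium exposed 48 h in duplicate to 8-point half-log series from 100 uM top in 0.5% DMSO. CYP3A7 mRNA by qRT-PCR, normalized to ACTB/GAPDH/POLR2A, bidirectional fit versus DMSO.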

[12] = read-out: Fatty Acid-Binding Protein 1 (FABP1), FABP1 (gene 2168); assay: LTEA_HepaRG_FABP1: Life Technologies and Expression Analysis (LTEA) Assay for Fatty Acid-Binding Protein 1 (FABP1) using HepaRG (AID 2283494)
Outline: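 HepaRG, 48 h post-plating switched to serum-free induction medium, then dosed 48 h (duplicate, 8 pts, ≤100 uM, 0.5% DMSO). RNA → Fluidigm TaqMan qRT-PCR, FABP1 normed to ACTB/GAPDH/POLR2A. Bidirectional curve fit vs DMSO.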

[13] = read-out: Cytochrome P450 4A22 (Homo sapiens) (UniProt Q5TCH4); assay: LTEA_HepaRG_CYP4A22: Life Technologies and Expression Analysis (LTEA) Assay for Cytochrome P450 4A22 (CYP4A22) using HepaRG (AID 2283495)
Outline: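 Differentiated HepaRG cells in serum-free induction medium exposed 48 h in duplicate to eight half-log concentrations up to 100 uM in 0.5% DMSO. CYP4A22 mRNA quantified by TaqMan qRT-PCR, normalized to ACTB, GAPDH and POLR2A; bidirectional fit versus DMSO.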

CYP3A5 (gene 1577) = assay: LTEA_HepaRG_CYP3A5: Life Technologies and Expression Analysis (LTEA) Assay for CYP3A5 using HepaRG (AID 2283493)
Outline: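 mRNA induction or loss of CYP3A5 assessed in HepaRG after 48 h dosing, 100 uM top concentration, duplicate wells; TaqMan qRT-PCR with ACTB, GAPDH, POLR2A normalization; 0.5% DMSO as negative control.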

[14] = read-out: Pro-epidermal growth factor (Homo sapiens) (UniProt P01133); assay: LTEA_HepaRG_EGF: Life Technologies and Expression Analysis (LTEA) Assay for Epidermal growth factor (EGF) using HepaRG (AID 2283489)
Outline: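 HepaRG cells (~100,000/well, 48 h pre-culture) exposed in duplicate for 48 h in serum-free induction medium to 8 half-log concentrations up to 100 uM in 0.5% DMSO. EGF mRNA by qRT-PCR, normalized to ACTB/GAPDH/POLR2A; bidirectional fit versus DMSO.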

Measured: AC50

Sequence of Cytochrome P450 3A7 (Homo sapiens) (P24462 whole entry, looked up): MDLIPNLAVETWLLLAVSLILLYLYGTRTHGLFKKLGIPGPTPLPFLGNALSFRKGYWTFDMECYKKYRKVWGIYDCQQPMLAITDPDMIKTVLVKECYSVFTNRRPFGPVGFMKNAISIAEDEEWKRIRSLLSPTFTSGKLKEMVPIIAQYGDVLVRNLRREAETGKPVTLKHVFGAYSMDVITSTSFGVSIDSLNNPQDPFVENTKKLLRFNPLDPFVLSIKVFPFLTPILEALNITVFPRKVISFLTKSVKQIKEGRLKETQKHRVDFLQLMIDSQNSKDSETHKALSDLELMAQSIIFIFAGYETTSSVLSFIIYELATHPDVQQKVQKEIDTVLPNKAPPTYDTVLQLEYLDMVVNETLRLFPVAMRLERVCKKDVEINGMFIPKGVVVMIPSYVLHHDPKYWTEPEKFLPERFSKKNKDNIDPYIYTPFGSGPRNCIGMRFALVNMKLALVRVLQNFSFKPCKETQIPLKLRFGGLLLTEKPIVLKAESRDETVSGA
Sequence of Cytochrome P450 3A4 (Homo sapiens) (P08684 whole entry, looked up): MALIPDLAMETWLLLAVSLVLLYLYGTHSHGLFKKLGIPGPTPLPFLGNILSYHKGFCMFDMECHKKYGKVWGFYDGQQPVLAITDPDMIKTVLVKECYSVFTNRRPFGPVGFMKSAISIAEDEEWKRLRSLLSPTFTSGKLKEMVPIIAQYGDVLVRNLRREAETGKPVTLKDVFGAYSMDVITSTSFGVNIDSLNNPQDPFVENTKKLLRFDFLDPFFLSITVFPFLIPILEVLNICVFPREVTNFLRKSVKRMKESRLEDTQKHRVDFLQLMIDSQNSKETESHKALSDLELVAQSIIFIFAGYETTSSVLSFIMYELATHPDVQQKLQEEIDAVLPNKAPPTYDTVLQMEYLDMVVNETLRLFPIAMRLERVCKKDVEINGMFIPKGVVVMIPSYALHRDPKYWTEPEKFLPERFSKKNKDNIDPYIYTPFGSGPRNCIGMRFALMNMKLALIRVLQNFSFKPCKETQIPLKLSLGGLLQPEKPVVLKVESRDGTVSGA
Sequence of Cytochrome P450 2C19 (Homo sapiens) (P33261 whole entry, looked up): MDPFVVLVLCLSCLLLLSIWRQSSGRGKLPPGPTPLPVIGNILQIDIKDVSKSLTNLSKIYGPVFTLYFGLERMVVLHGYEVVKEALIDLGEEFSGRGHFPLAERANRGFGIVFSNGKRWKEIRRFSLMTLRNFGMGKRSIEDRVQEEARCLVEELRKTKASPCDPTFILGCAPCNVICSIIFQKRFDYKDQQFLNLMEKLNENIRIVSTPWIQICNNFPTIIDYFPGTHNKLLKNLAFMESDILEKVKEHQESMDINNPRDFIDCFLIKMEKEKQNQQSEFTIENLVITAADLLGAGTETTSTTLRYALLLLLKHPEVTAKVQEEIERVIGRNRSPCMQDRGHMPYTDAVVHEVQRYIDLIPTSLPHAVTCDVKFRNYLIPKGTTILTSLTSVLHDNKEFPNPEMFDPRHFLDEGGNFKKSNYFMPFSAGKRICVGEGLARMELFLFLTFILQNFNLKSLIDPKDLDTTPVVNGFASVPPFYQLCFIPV

CNC(=O)ON=CC(C)(C)SC
active: [5] 50 µM
not listed: CYP3A5 (gene 1577) | [14]
inactive: all other assays above

Oc1ccccc1-c1ccccc1
not listed: CYP3A5 (gene 1577) | [14]
inactive: all other assays above

COC(=O)N(OC)c1ccccc1COc1ccn(-c2ccc(Cl)cc2)n1
inactive: [2] | [9] | [10]
active: [1] 75.3 µM | Caspase-3 (Homo sapiens) 79.5 µM | [3] 12.4 µM | [4] 80.1 µM | [5] 78.1 µM | [6] 77.8 µM | CYP2C8 (gene 1558) 77.9 µM | CYP2C9 (gene 1559) 74.7 µM | [7] 78.5 µM | [8] 60.9 µM | [11] 74 µM | [12] 80.4 µM | [13] 15.8 µM

COP(N)(=O)SC (centres undefined)
not listed: CYP3A5 (gene 1577) | [14]
inactive: all other assays above

CC(C)(C)c1ccc(CSc2cnn(C(C)(C)C)c(=O)c2Cl)cc1
active: [3] 2.36 µM | [4] 12.8 µM | [5] 1.54 µM | [6] 28 µM | CYP2C8 (gene 1558) 22.5 µM | CYP2C9 (gene 1559) 13.4 µM | [7] 1.56 µM | [8] 2.06 µM | [9] 1.12 µM | [11] 1.05 µM | [12] 2.8 µM | [13] 1.74 µM
inactive: [1] | Caspase-3 (Homo sapiens) | [2]

CCNc1nc(Cl)nc(NC(C)C)n1
active: [3] 50 µM | [5] 2.34 µM | [6] 15.2 µM | CYP2C8 (gene 1558) 31.5 µM | [7] 15.7 µM | [13] 50 µM
not listed: [14]
inactive: all other assays above

CC(C)Oc1cc(-n2nc(C(C)(C)C)oc2=O)c(Cl)cc1Cl
active: [5] 90.5 µM | [6] 1.44 µM | CYP2C8 (gene 1558) 86.3 µM | CYP2C9 (gene 1559) 82.3 µM | [7] 1.04 µM | [8] 77.7 µM | [12] 19.4 µM | [13] 50 µM
not listed: [3]
inactive: all other assays above

COc1cnc(OC)n2nc(NS(=O)(=O)c3c(OCC(F)F)cccc3C(F)(F)F)nc12
active: [5] 6.02 µM | [6] 10.8 µM | [7] 8.2 µM | [13] 9.46 µM
not listed: [14]
inactive: all other assays above

N#Cc1cc(Br)c(O)c(Br)c1
active: Caspase-3 (Homo sapiens) 7.76 µM | [3] 12.9 µM | [4] 23.6 µM | [5] 9.97 µM | [6] 13.9 µM | CYP2C8 (gene 1558) 25.3 µM | CYP2C9 (gene 1559) 14.4 µM | [7] 16.1 µM | [8] 68.3 µM | [9] 10 µM | [11] 11.3 µM | CYP3A5 (gene 1577) 9.58 µM | [12] 13 µM | [13] 25 µM
inactive: [1] | [2] | [10]

CCCCNC(=O)n1c(NC(=O)OC)nc2ccccc21
active: [3] 20.7 µM
not listed: CYP3A5 (gene 1577) | [14]
inactive: all other assays above

Cc1c(F)c(F)c(COC(=O)C2C(/C=C(\Cl)C(F)(F)F)C2(C)C)c(F)c1F (centres undefined)
active: [12] 63.1 µM
not listed: CYP3A5 (gene 1577) | [14]
inactive: all other assays above
